This passage reports growth results from PubChem BioAssay (NCI).

“And” between values parts separate entries of the source, which are not always exact repeats. Equal entries are not always repeated. About 83,000 compounds went through this panel and 20% of them were active in at least one assay; those are over-represented in the sample as a whole.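 Percent growth is the endpoint: 0 to 100 indicates growth inhibition (40 means 60% inhibition), 0 means no net growth, and negative values indicate cell death.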 Values without a mark were called inactive. The source made the active and inactive calls. The calls were made as follows: active = growth percent below 10; inactive = the rest.

Holding throughout (assay): NCI-60 one-dose screen, 48 h (100 = growth as untreated, 0 = no growth, -100 = all killed)
Common to all, as to settings: 10 µM unless noted

For assay [1], the system named is HCT-15 colon.
Assay [2] concerns HT29 colon.
Assay [3] deals with SNB-75 CNS.
For assay [4], the system named is SNB-19 CNS.
In assay [5] the test system is U251 CNS.
The test system of assay [6] is PC-3 prostate.
The subject of assay [7] is SK-MEL-5 melanoma.
The test system of assay [8] is UACC-62 melanoma.
The test system of assay [9] is LOX IMVI melanoma.
The test system of assay [10] is SK-MEL-28 melanoma.

On to `O=NN1CCCCC1`, for which the growth was 106% in assay [1]; 103% in assay [2]; 82.6% in [3]; 97.8% in assay [4]; 111% in assay [5]; 110% in assay [6]. Also, the growth in [7] was 106%; in assay [8], 97.1%; in assay [9], 100%.
`O=[P+](O)c1cccnc1`: the growth in assay [1] was 106%; in assay [2] it was 93.7%; in [3] it was 94.3%; in [4], 106%; in [5], 99.6%; in assay [6] it was 96.7%. For the same compound, the results for the growth in [7], in assay [8] and in [9] were 102%, 103% and 98.1%, respectively.
In the case of `CN1C2CCC1[C@@H](COC(=O)c1ccccc1)[C@@H](O)C2` (stereo partly specified), the growth is 111% in assay [1]; 91.3% in assay [2]; 83.5% in assay [3]; 102% in assay [4]; 103% in assay [5]; 99.7% in assay [6]. For the same compound, the growth in assay [7] was 112%; in assay [8], 96%; in [9], 103%.
With `S=P(SP(=S)(c1ccccc1)c1ccccc1)(c1ccccc1)c1ccccc1`, the growth in [1] is 97%; in [2], 101%; in assay [3] it was 91.2%; in assay [4] it was 103%; in assay [5], 101%; in assay [6], 93.5%. Besides, the results for the growth in assay [7], in [8] and in assay [9] were 99.9%, 88.7% and 98.5%, respectively.
Consider `Cc1cc(N(CCCl)CCCl)ccc1C=Nc1ccc(-c2csc(-c3ccccc3)n2)cc1`, for which the growth in assay [1] was 103%; in assay [2], 112%; in assay [3], 84.6%; in assay [4], 79.4%; in assay [5] it was 85%; in assay [6] it was 69.6%. Besides, the growth was 80.8% in [7], 58.8% in assay [8] and 80.2% in [9].
Take `COC(=O)[C@@H](C)C[C@H](Cc1ccccc1)NC(=O)c1cccc([C@@H](C[C@H](C(C)C)N(C)C(=O)[C@@H](NC(=O)[C@H]2CCCCN2C)C2CC2)OC(C)=O)n1`: the growth in assay [1] was 8.07% (active); in [2], -8.46% (active); in assay [3], 27.6%; in [4], 30%; in [5] it was 4.48% (active); in assay [6] it was 18.8%. The growth in assay [7] is -22.6% (active); in assay [8], 41.4%; in assay [9] it was 12.2%.
Take `C[C@]12CCc3sc(Nc4ccc(F)cc4F)nc3C1=CC[C@@H]1[C@@H]2CC[C@]2(C)C(=O)CC[C@@H]12`: the growth in assay [1] was 7.76% (active); in assay [2], 30.1%; in assay [3], 69.4%; in assay [4], 74.1%; in assay [5], 40.7%; in assay [6], 52.9%. Besides, the growth is 76.9% in assay [7], 67.6% in [8], -49.7% (active) in [9] and 84.4% in [10].
Turning to `COC[C@H]1OC(=O)c2coc3c2[C@@]1(C)C1=C(C3=O)[C@@H]2CCC(=O)[C@@]2(C)C[C@H]1OC(C)=O`, the growth was 53.8% in [1]; 34.4% in assay [2]; -21% (active) in assay [3]; 66.2% in [4]; 70.5% in assay [5]; 25.1% in assay [6]. In addition, the growth in assay [7] is -16.9% (active); in [8], 15.7%; in assay [9], 54.3%.
Take `Oc1cc(Cl)ccc1Oc1ccc(Cl)cc1Cl`: the growth was 14.4% in [1]; 87.4% in assay [2]; 48.3% in [3]; 23.7% in [4]; 8.21% (active) in [5]; 39% in assay [6]. Further, the growth in assay [7] was -32% (active); in assay [8] it was 24.4%; in assay [9], 11.5%; in assay [10] it was 46.8%.
For the compound `CC[C@H](CC[C@@H](C)[C@H]1CC[C@H]2[C@@H]3CC[C@H]4C[C@]5(CC[C@]4(C)[C@H]3CC[C@]12C)OO[C@](C)(C(F)(F)F)O5)C(C)C`, the growth was 97% in assay [1]; 102% in [2]; 66.7% in assay [3]; 90.4% in assay [4]; 100% in assay [5]; 94.2% in assay [6]. The growth in assay [7] was 99.4%; in assay [8] it was 83.2%; in assay [9] it was 92.9%.
For the compound `CN(C)c1ccc(C=C2C(=O)NC(=O)NC2=O)cc1`, the growth in assay [1] is 102%; in [2], 113%; in assay [3], 92%; in assay [4], 99.6%; in assay [5], 97%; in [6], 105%. In addition, the values for the growth in assay [7], in [8] and in assay [9] were 94.4%, 94.5% and 85.8%, respectively.
For `COc1ccc(N(CC(=O)NCCC[Te]c2ccccc2)C(=O)c2ccccc2)cc1`, the growth in assay [1] was 9.28% (active); in assay [2] it was -25.5% (active); in [3] it was 69.5%; in assay [4], 36.2%; in [5], 14.4%; in [6], 7.26% (active). In addition, the growth was 55.2% in assay [7], 84.1% in assay [8] and 32.8% in assay [9].
Consider `CCOC(=O)c1ccccc1C(=O)OCC`, for which the growth in [1] was 93.8%; in assay [2], 102%; in assay [3], 83.3%; in assay [4], 105%; in [5], 99.9%; in assay [6], 113%. In addition, the results for the growth in assay [7], in assay [8] and in assay [9] were 110%, 91.4% and 97.9%, respectively.
As to `O=C(O)C1C(C(=O)O)C2(Cl)C(Cl)=C(Cl)C1(Cl)C2(Cl)Cl` (stereo unspecified), the growth in assay [1] was 105% and 106%; in [2] it was 103%; in assay [3], 82.3% and 93.7%; in assay [4], 124% and 100%; in [5] it was 97.7% and 103%; in [6], 91.7% and 101%. Besides, the growth in assay [7] is 104% and 116%; in assay [8], 104% and 102%; in assay [9], 107% and 98.1%.
On to `CC[PH+](CC)CC.O=COC1OC([S-])C(OC=O)C(OC=O)C1OC=O.[Au+]` (stereo unspecified), for which the growth in assay [1] was -74.9% (active); in assay [2] it was -54% (active); in assay [3], -24.2% (active); in [4] it was -99.1% (active); in assay [5] it was -99.5% (active); in [6], -7.17% (active). Further, the growth in assay [7] was -96.7% (active); in assay [8], -99% (active); in assay [9] it was -89.4% (active).
Regarding `C=C[Se]CC(=O)/C=C/c1ccccc1`, the growth was 96.3% in assay [1]; 80.7% in assay [2]; 49.4% in [3]; 31.3% in assay [4]; 26.4% in assay [5]; 29.1% in [6]. For the same compound, the results for the growth in assay [7], in assay [8] and in assay [9] were 92.2%, 92.4% and 93.9%, respectively.
Take `COc1ccc(N)cc1OC`: the growth in [1] is 94.4%; in [2], 105%; in [3], 92%; in assay [4], 101%; in assay [5], 117%; in assay [6] it was 80.1%. The growth in [7] was 107%; in assay [8], 97.5%; in [9] it was 105%; in assay [10] it was 112%.
`N#CC(C#N)=C(C#N)C#N`: the growth was 97.9% in [1]; 110% in assay [2]; 87.7% in assay [3]; 102% in [4]; 99.8% in [5]; 96.8% in [6]. The growth in assay [7] is 102%; in assay [8], 101%; in assay [9], 52.3%; in assay [10], 105%.
Consider `C[C@]12CCc3sc(Nc4ccc(O)cc4)nc3C1=CC[C@@H]1[C@@H]2CC[C@]2(C)C(=O)CC[C@@H]12`, for which the growth is -68% (active) in [1]; 10.3% in assay [2]; 41.7% in assay [3]; 64.6% in assay [4]; 19.5% in assay [5]; 39.1% in [6]. Moreover, the growth in [7] is 62%; in [8] it was 55.8%; in assay [9] it was -8.01% (active); in [10], 77.9%.
Consider `N#CCN(CC#N)[N+](=O)[O-]`, for which the growth in assay [1] is 108%; in assay [2] it was 103%; in [3], 89.8%; in assay [4], 99.1%; in assay [5], 104%; in [6], 95.4%. For the same compound, the growth is 103% in assay [7], 98.2% in assay [8], 109% in assay [9] and 106% in assay [10].
Regarding `N#CC(N)c1ccccc1` (stereo unspecified), the growth is 104% in assay [1]; 111% in [2]; 97.4% in assay [3]; 105% in assay [4]; 105% in assay [5]; 104% in assay [6]. Moreover, the growth in [7] was 101%; in assay [8], 99.5%; in [9], 101%; in [10], 113%.
`COC12CC3C4=CCOC5CC(=O)N6c7ccccc7C1(CCN2C4)C6C53` (stereo unspecified): the growth in [1] is 103%; in [2], 100%; in [3], 70.1%; in assay [4] it was 116%; in assay [5] it was 93.2%; in [6], 105%. In addition, the growth in [7] is 110%; in assay [8], 104%; in assay [9], 96.9%; in [10], 109%.
Take `Cc1nnc([S-])o1.[Au+].c1ccc([PH+](c2ccccc2)c2ccccc2)cc1`: the growth in [1] is 8.98% (active); in assay [2], 61.1%; in assay [3], 29.3%; in assay [4] it was 29.2%; in [5], 10.1%; in assay [6], 57.7%. Also, the growth in assay [7] is 26.7%; in assay [8], 21.3%; in [9], 13.2%; in assay [10], 32.8%.
Regarding `O=C(NC(Cl)=C(Cl)Cl)P(=O)(c1ccccc1)c1ccccc1`, the growth in [1] was 105%; in assay [2] it was 112%; in assay [3], 92.3%; in assay [4], 96.1%; in assay [5], 95.5%; in assay [6], 103%. Further, the growth in [7] is 98.5%; in assay [8] it was 102%; in assay [9], 101%; in [10], 99.6%.
Consider `Cc1cc[c-]cc1.Fc1c[c-]c(-c2ccccn2)c(F)c1.[Pt+2].c1ccc([PH+](c2ccccc2)c2ccccn2)cc1`, for which the growth in [1] is 74.1%; in assay [2], 22.9%; in assay [3], 22.7%; in assay [4], 49.5%; in assay [5], 27%; in [6], 37.4%. The growth was 77.5% in assay [7], 64.5% in assay [8], 31.2% in [9] and 39.4% in assay [10].
In the case of `CO[C@H]1[C@H](O[C@@H]2C[C@@H]3C/C=C/C(=O)O[C@@H](CO)C[C@H](O)[C@@H]4C[C@H](C)[C@H](C/C=C\C=C\[C@H](C)C[C@H](C2)O3)O4)O[C@@H](C)[C@H](O)[C@H]1O`, the growth in [1] was 47.4%; in assay [2] it was 66.1%; in [3], 56.7%; in assay [4], 52.2%; in [5] it was 40.3%; in assay [6], 35%. Besides, the growth in assay [7] was 19.2%; in assay [8], 61.8%; in [9] it was 59.7%; in assay [10], 76.1%.
